# Screening results from PubChem BioAssay.
# AmpC no deterg: blocks E. coli AmpC beta-lactamase in detergent-free assay | P00811 | AmpC nitrocefin hydrolysis, absorbance 480 nm, 0.0001% Triton | Potency, µM (series often up to 57.1 µM), for the others: at the top dose activity change, negative = inhibition, usual class: inhibitors | 330,000 compounds, 0.52% hits | AID 485341;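 also: potency is read from the fitted curve at half-maximal effect; plate controls were no compound for no effect and no enzyme for full effect; nearly all actives have a fitted effect of over 20% in size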
# Target sequence (P00811 whole entry, looked up): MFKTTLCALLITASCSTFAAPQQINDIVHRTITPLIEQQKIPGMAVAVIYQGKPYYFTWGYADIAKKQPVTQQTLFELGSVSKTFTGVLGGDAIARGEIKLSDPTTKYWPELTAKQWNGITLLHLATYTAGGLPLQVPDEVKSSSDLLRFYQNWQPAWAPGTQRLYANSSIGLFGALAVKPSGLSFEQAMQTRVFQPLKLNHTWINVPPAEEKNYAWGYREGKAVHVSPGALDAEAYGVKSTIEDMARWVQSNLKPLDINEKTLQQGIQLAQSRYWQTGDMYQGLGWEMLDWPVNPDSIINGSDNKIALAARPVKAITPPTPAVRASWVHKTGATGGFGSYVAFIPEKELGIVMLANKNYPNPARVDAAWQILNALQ
#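 20 mM phosphate pH 7.0 + 0.01% (detergent screen) or 0.0001% Triton X-100; 5.3 nM AmpC reagent; cpd preinc 15 min RT; nitrocefin (800 uM stock) to start; A480 q20 s × 4 min; Activity was normalised to no-enzyme and no-compound control wells.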
# SARS PLpro yeast-1: SARS-CoV PLP inhibition in yeast | S. cerevisiae expressing SARS-CoV PLpro, growth rescue | AID 485353 | 330,000 compounds, 0.19% hits | Potency, µM (doses to about 32.9 µM), inactives show top-dose activity, positive = growth rescue, actives largely listed as activators; calls by dose curve; also: potency is read from the fitted curve at half-maximal effect; 0% is about no effect; nearly all actives have a fitted effect of over 55% in size
# AmpC detergent: inhibitors of E. coli AmpC beta-lactamase with detergent; P00811; AmpC hydrolysis of nitrocefin, absorbance 480 nm, 0.01% Triton; Potency, µM (highest dose often 114 µM), for inactives: top-dose activity change, negative = inhibition, actives largely listed as inhibitors; 370,000 compounds, 0.041% hits;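 also: potency is read from the fitted curve at half-maximal effect; 0% = no-compound wells and -100% = no-enzyme wells; nearly all actives have a fitted effect of over 25% in size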
#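 20 mM phosphate pH 7.0 + 0.01% (detergent screen) or 0.0001% Triton X-100; 5.3 nM AmpC reagent; cpd preinc 15 min RT; nitrocefin (800 uM stock) to start; A480 q20 s × 4 min; Activity was normalised to no-enzyme and no-compound control wells.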
# Vaccinia mCherry: vaccinia inhibition (mCherry reporter); Potency, µM (series often up to 36.5 µM), inactives show at the top dose activity change, negative = inhibition, hits mostly inhibitors; AID 720579; Vaccinia virus mCherry reporter infection, fluorescence; 310,000 compounds, 0.63% hits; calls by dose curve; tested in A549 cells; also: potency is read from the fitted curve at half-maximal effect; % is scaled to controls: 0 for no effect and ±100 for the full control effect; nearly all actives have a fitted effect of over 35% in size
# VACV Venus inh: inhibitors of vaccinia virus (Venus reporter) | 330,000 compounds, 0.46% hits | AID 720580 | Potency, µM (titrated, usually from 36.5 µM), for the others: at the top dose activity change, negative = inhibition, actives largely listed as inhibitors | Vaccinia virus Venus reporter expression, fluorescence; calls by dose curve; tested in A549 cells; also: potency is read from the fitted curve at half-maximal effect; % is scaled to controls: 0 for no effect and ±100 for the full control effect; nearly all actives have a fitted effect of over 30% in size
# SARS PLpro yeast-2: Validates SARS-CoV PLpro inhibitor hits in yeast | shares compounds with SARS PLpro yeast-1 | yeast expressing SARS-CoV PLpro, growth phenotype rescue | calls only | 1,000 compounds, 19% hits; call rule not given here
# The depositor's hits bear a star; i = inactive; ? = inconclusive; . = not tested or not shown; + = active, no number. An excerpt weighted towards active compounds, which were near 1.3% of everything screened. Unless noted, calls follow the shape of the dose curve; as a rule, active = well fitted curve in the direction sought with a large enough effect; inconclusive = small, poorly fitted or top-dose-only effect, or another doubt; inactive = no such curve, though single readings can be large; an effect the other way counts as inactive or inconclusive.
SMILES,AmpC no deterg,SARS PLpro yeast-1,AmpC detergent,Vaccinia mCherry,VACV Venus inh,SARS PLpro yeast-2
Clc1ccccc1/C=N/Nc1cc(N2CCOCC2)ncn1,79.1%,-0.3%,-3.0%,i,-15.9%,.
Cc1occc1C(=O)NCCN1Cc2ccccc2OC(c2ccccc2F)C1 (configuration not stated),.,.,.,-8.8%,2.1%,.
CCc1ccc(OCc2nnc(SCCN3CCOCC3)n2CC)cc1,144.8%,?,-13.2%,.,.,i
COc1cnc(-c2ccccn2)nc1Oc1ccccc1Cl,?,8.4%,-0.7%,.,.,.
CC(C)c1ccc(NC(=O)CN2C(=O)NC3(CCCC3)C2=O)cc1,-1.1%,3.55µM*,-1.4%,-16.0%,-10.4%,i
Cc1occc1C(=O)N/N=C/c1ccc(Cl)c([N+](=O)[O-])c1,-17.7%,?,-2.4%,-20.4%,-24.9%,?
COc1cccc(-c2cnc(-c3ccncc3)nc2C2CCN(C(=O)Cc3csc(C)n3)CC2)c1,.,.,.,-12.9%,-8.7%,.
COc1ccc(NC(=O)N2CCC(n3nnc4cc(C)ccc43)CC2)cc1,-15.7%,?,8.3%,-2.6%,-13.0%,i
O=C(Cc1cc(=O)[nH]c(=O)[nH]1)N1CCN(C(=O)c2ccco2)CC1,-11.9%,1.78µM*,8.9%,?,-7.3%,i
O=C(CSc1nnc(-c2ccccc2)n1Cc1ccccc1)NNC(=O)c1ccccc1O,-17.5%,5.01µM*,-10.8%,?,?,i
Cc1ccnc2nc(C(=O)OCC(=O)Nc3ccc4c(c3)OCCO4)nn12,-15.0%,?,.,-0.2%,-13.4%,i
COC(=O)Cc1c(C)nc2nc(-c3ccc(Cl)cc3)[nH]n2c1=O,-8.3%,?,-12.4%,.,2.0%,i
CC(C)c1ccccc1NC(=O)Cn1c(/C=C/c2ccccc2)nc2ccccc21,-44.6%,0.1%,-7.3%,i,-11.0%,.
Cc1cccc(Cn2cc(S(=O)(=O)c3ccc(Cl)cc3)c(=O)c3cc4c(cc32)OCO4)c1,.,.,-10.6%,-3.9%,-2.9%,.
O=C(COC(=O)CC1CCCC1)Nc1cccc(F)c1,-41.8%,?,-1.5%,.,.,i
O=C(Nc1cccc2c1CCCC2)c1ccccc1Cl,-16.7%,15.1%,4.0%,-12.9%,4.5%,.
Cc1ccc(C)c(/C=N/NC(=S)NC(C)C)c1,-22.9%,7.08µM*,?,-3.8%,-17.2%,?
CCCNC(=O)CCSc1nc(-c2ccc3c(c2)OCO3)cc(C(F)(F)F)n1,.,.,18.9%,-13.1%,-5.7%,.
CC(C)(C)N(Cc1ccccc1)C(=O)COC(=O)C1CCCCC1,25.4%,3.16µM*,.,-2.9%,11.7%,i
COc1cccc(CNc2cnc3ccccc3c2)c1O,-9.3%,-2.5%,2.1%,-23.1%,-26.5%,.
COCc1c(C(=O)N2CCN(c3ccccc3)CC2)cnn1-c1nccc(-c2ccco2)n1,.,.,.,-21.3%,-11.2%,.
Cc1ccc(C(=O)/C=C/C(=O)O)cc1,-26.4%,-34.0%,-3.1%,-7.5%,-15.6%,.
O=C(CCNC(=O)c1ccccc1Cl)Nc1ccc(Cl)c(C(F)(F)F)c1,5.4%,3.55µM*,8.7%,-28.7%,-26.4%,i
CC(=O)CCSc1nnc(-c2cccc(S(=O)(=O)N3CCOCC3)c2)o1,?,3.7%,?,-9.4%,-7.8%,.
COc1ccc(O)c(CN2CCOc3c(cc(-c4cccc(OC)n4)cc3OC)C2)c1,.,.,.,-14.9%,-4.7%,.
CCCN1C/C(=C/c2ccc3c(c2)OCO3)C(=O)/C(=C/c2ccc3c(c2)OCO3)C1,-5.4%,14.1µM*,-3.1%,?,?,i
COCCN1CCN(C(=O)c2cnn(-c3nccc(-c4ccco4)n3)c2C2CC2)CC1,.,.,.,2.4%,4.4%,.
O=C(Cn1c(NCCO)nc2ccccc21)NCCc1ccc(F)cc1,5.7%,?,-6.5%,.,-4.5%,i
CCn1cc(CN2CCC(C(=O)Nc3cccc(-c4cccc(OC)c4)c3)CC2)c(C)n1,0.0%,?,1.2%,-5.9%,-12.2%,i
CCCCN1C(=O)C(CC(=O)NCCCCc2ccccc2)CC(C(=O)N(C(C)C)C(C)C)=C1C (configuration not stated),.,.,.,?,-21.5%,.
